Experimental data: PubChem BioAssay AID1159580 (chemical genetic matrix, 2015)
In all, about 5,500 compounds went through this assay and about 2,000 (36%) were called active. Not shown: some 18% with an inconclusive outcome. No stated cut-off is given here; in the data, active means normalized growth mostly below about 0.91 (no sharp cut-off); inconclusive means no clear call, values can overlap the other calls; inactive means mostly above about 0.92. The list shows a part of the results.

Assay: chemical genetic growth profiling, strain panel (AID 1159580);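 further: tested at 20 µM; growth read once vehicle control cultures reached saturation at 30 °C; 1 = growth at the plate median or of vehicle wells; lower values mean less growth of the strain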
Conditions: S. cerevisiae deletion strains, growth OD

Measured: normalized growth

CCCc1cc(OC)c2c(c1)OCO2
inactive: locus YAL021C, strain ccr4, hits give low values 1.04 | locus YAL026C, strain drs2, hits give low values 0.988 | locus YAL030W, strain snc1, hits give low values 0.999 | locus YBL061C, strain skt5, hits give low values 0.993 | locus YBR009C, strain hhf1, hits give low values 0.988 | locus YBR023C, strain chs3, hits give low values 0.991 | locus YBR171W, strain sec66, hits give low values 0.973 | locus YBR231C, strain swc5, hits give low values 1.01 | locus YBR279W, strain paf1, hits give low values 1 | locus YCL011C, strain gbp2, hits give low values 0.999 | locus YCL016C, strain dcc1, hits give low values 0.98 | locus YCL069W, strain vba3, hits give low values 0.996 | locus YCR088W, strain abp1, hits give low values 0.985 | locus YDL005C, strain med2, hits give low values 0.975 | locus YDL040C, strain nat1, hits give low values 0.978 | locus YDR001C, strain nth1, hits give low values 0.987 | locus YDR069C, strain doa4, hits give low values 0.994 | locus YDR137W, strain rgp1, hits give low values 0.94 | locus YDR159W, strain sac3, hits give low values 0.943 | locus YDR195W, strain ref2 0.974 | locus YDR297W, strain sur2, hits give low values 0.995 | locus YDR334W, strain swr1, hits give low values 1.01 | locus YDR335W, strain msn5, hits give low values 0.988 | locus YDR392W, strain spt3, hits give low values 0.952 | locus YEL003W, strain gim4, hits give low values 0.994 | locus YEL037C, strain rad23, hits give low values 0.998 | locus YEL061C, strain CIN8 (second series), hits give low values 0.979 | locus YER015W, strain faa2, hits give low values 0.989 | locus YER016W, strain bim1, hits give low values 0.977 | locus YER111C, strain swi4, hits give low values 0.976 | locus YER155C, strain BEM2 (second series), hits give low values 0.928 | locus YFR010W, strain ubp6, hits give low values 0.999 | locus YGL167C, strain pmr1, hits give low values 0.983 | locus YGL173C, strain kem1, hits give low values 0.987 | locus YGL227W, strain vid30, hits give low values 0.974 | locus YGL240W, strain doc1, hits give low values 1 | locus YGL253W, strain hxk2, hits give low values 0.995 | locus YHR013C, strain ard1, hits give low values 1.11 | locus YHR027C, strain rpn1, hits give low values 0.982 | locus YHR030C, strain SLT2, hits give low values 0.944 | locus YHR079C, strain IRE1, hits give low values 0.946 | locus YHR142W, strain chs7, hits give low values 0.974 | locus YJL092W, strain hpr5, hits give low values 0.985 | locus YJL095W, strain BCK1 (second series), hits give low values 1 | locus YJL095W, strain BCK1, hits give low values 1.02 | locus YJL115W, strain asf1, hits give low values 0.98 | locus YJL129C, strain trk1, hits give low values 0.992 | locus YJL154C, strain vps35, hits give low values 0.994 | locus YJL164C, strain tpk1, hits give low values 1 | locus YJL166W, strain qcr8, hits give low values 0.985 | locus YJL187C, strain SWE1, hits give low values 1 | locus YJR066W, strain TOR1, hits give low values 0.937 | locus YKL160W, strain elf1, hits give low values 0.983 | locus YKR026C, strain gcn3, hits give low values 0.971 | locus YKR091W, strain srl3, hits give low values 0.984 | locus YLL001W, strain dnm1, hits give low values 0.999 | locus YLL026W, hits give low values 0.992 | locus YLL041C, strain sdh2, hits give low values 0.997 | locus YLR027C, strain aat2, hits give low values 0.984 | locus YLR113W, strain HOG1, hits give low values 1.04 | locus YLR221C, strain rsa3, hits give low values 0.989 | locus YLR258W, strain gsy2, hits give low values 0.998 | locus YLR262C, strain YPT6 (second series), hits give low values 0.927 | locus YLR320W, strain mms22, hits give low values 1 | locus YLR342W, strain FKS1, hits give low values 0.977 | locus YLR357W, strain rsc2, hits give low values 0.974 | locus YLR370C, strain arc18, hits give low values 0.984 | locus YLR384C, strain iki3, hits give low values 0.995 | locus YML120C, strain ndi1, hits give low values 0.987 | locus YMR058W, strain fet3, hits give low values 1.02 | locus YMR125W, strain sto1, hits give low values 0.971 | locus YMR129W, hits give low values 0.975 | locus YMR205C, strain PFK2, hits give low values 0.98 | locus YMR231W, strain pep5, hits give low values 1 | locus YNL071W, strain lat1, hits give low values 0.998 | locus YNL183C, strain NPR1, hits give low values 1.01 | locus YNL209W, strain ssb2, hits give low values 0.967 | locus YNL248C, strain rpa49, hits give low values 0.989 | locus YNL322C, strain KRE1 (second series), hits give low values 0.976 | locus YNR049C, strain mso1, hits give low values 0.992 | locus YOR001W, strain rrp6, hits give low values 0.999 | locus YOR070C, strain gyp1, hits give low values 0.997 | locus YOR080W, strain dia2, hits give low values 0.966 | locus YOR083W, strain WHI5, hits give low values 0.938 | locus YOR106W, strain vam3, hits give low values 0.976 | locus YOR231W, strain MKK1, hits give low values 0.957 | locus YOR265W, strain rbl2, hits give low values 0.981 | locus YOR270C, strain vph1, hits give low values 1 | locus YOR290C, strain snf2, hits give low values 0.995 | locus YPL051W, strain arl3, hits give low values 0.991 | locus YPL078C, strain atp4, hits give low values 0.981 | locus YPL106C, strain sse1, hits give low values 0.976 | locus YPL240C, strain hsp82, hits give low values 0.974 | locus YPL256C, strain CLN2, hits give low values 0.953
